Assay results: PubChem BioAssay (NCI)
This is part of a sample that, as a whole, favours compounds with a hit. Of some 83,000 tested, about 20% had one in any assay.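 Treatment: one concentration, 48 hours, 96-well format. Scoring: percent growth, with anything below 10 considered active.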 A number with no mark means an inactive call. The source made the active and inactive calls.

Experiments:
Test in all cases: NCI-60 one-dose screen, 48 h (100 = growth as untreated, 0 = no growth, -100 = all killed)
DU-145 prostate = conditions: 10 µM unless noted
MALME-3M melanoma = conditions: 10 µM unless noted
MDA-MB-231 breast = conditions: 10 µM unless noted
RXF 393 renal = conditions: 10 µM unless noted
SF-268 CNS = conditions: 10 µM unless noted
SF-295 CNS = conditions: 10 µM unless noted
SF-539 CNS = conditions: 10 µM unless noted
UACC-257 melanoma = conditions: 10 µM
M14 melanoma = conditions: 10 µM unless noted
HCT-15 colon = conditions: 10 µM unless noted
HT29 colon = conditions: 10 µM unless noted
SNB-75 CNS = conditions: 10 µM unless noted
SNB-19 CNS = conditions: 10 µM unless noted
U251 CNS = conditions: 10 µM unless noted
PC-3 prostate = conditions: 10 µM unless noted
SK-MEL-5 melanoma = conditions: 10 µM unless noted
UACC-62 melanoma = conditions: 10 µM unless noted
LOX IMVI melanoma = conditions: 10 µM unless noted
SK-MEL-28 melanoma = conditions: 10 µM unless noted
K-562 leukemia = conditions: 10 µM unless noted

| Compound | growth (DU-145 prostate) | growth (MALME-3M melanoma) | growth (MDA-MB-231 breast) | growth (RXF 393 renal) | growth (SF-268 CNS) | growth (SF-295 CNS) | growth (SF-539 CNS) | growth (UACC-257 melanoma) | growth (M14 melanoma) | growth (HCT-15 colon) | growth (HT29 colon) | growth (SNB-75 CNS) | growth (SNB-19 CNS) | growth (U251 CNS) | growth (PC-3 prostate) | growth (SK-MEL-5 melanoma) | growth (UACC-62 melanoma) | growth (LOX IMVI melanoma) | growth (SK-MEL-28 melanoma) [%] | growth (K-562 leukemia) |
| --- | --- | --- | --- | --- | --- | --- | --- | --- | --- | --- | --- | --- | --- | --- | --- | --- | --- | --- | --- | --- |
| N#Cc1ccc(S(=O)(=O)Nc2ccc(-c3cnc(N)[nH]3)cc2)cc1 | 107% | 98% | 100% | 102% | 105% | 96.9% | 98.7% | 98.2% | 99.9% | 96.7% | 98.5% | 106% | 94.1% | 98.3% | 99% | 100% | 92.4% | 97.9% | 97.1 | – |
| C=CCn1c(SCC(=O)Nc2cccc(C(=O)/C=C/c3ccccc3)c2)nc2ccccc2c1=O | 77.4% | 100% | 94.4% | 83.3% | 92% | 95.7% | 77.1% | 118% | 77.1% | 57.9% | 14.7% | 82.1% | 77.1% | 46.7% | 77.4% | 98.6% | 86.3% | 24.4% | 95.4 | – |
| C=CCn1c(SCC(=O)Nc2cccc(C(=O)/C=C/c3ccc(Br)cc3)c2)nc2ccccc2c1=O | 95.7% | 72.7% | 81.2% | 71.1% | 90.3% | 91.4% | 66.6% | 105% | 85.4% | 76.3% | 83.9% | 61.8% | 76.8% | 74.6% | 79.4% | 98.4% | 73.4% | 74.8% | 98.2 | – |
| C=CCn1c(SCC(=O)Nc2cccc(C(=O)/C=C/c3ccccc3Cl)c2)nc2ccccc2c1=O | 93.7% | 96.9% | 93.8% | 94.3% | 88.4% | 93.8% | 86.6% | 107% | 87.5% | 75.4% | 75% | 70.9% | 78.5% | 81.8% | 82.8% | 98.8% | 83.4% | 79.5% | 92.3 | – |
| C=CCn1c(SCC(=O)Nc2cccc(C(=O)/C=C/c3ccc(Cl)cc3)c2)nc2ccccc2c1=O | 95.1% | 95.6% | 81.3% | 87% | 87.3% | 94.7% | 85.9% | 102% | 87.8% | 81.5% | 84.8% | 72.2% | 86.9% | 90.7% | 89% | 99.1% | 72.2% | 77.9% | 93.3 | – |
| Cc1ccc(C2CC(c3ccc(Nc4nc(NCCO)nc(Nc5ccc(Cl)cc5)n4)cc3)=Nc3c(N)nc(N)nc3N2)cc1 (centres undefined) | -90.7% (active) | 95.6% | -74.3% (active) | – | -46.7% (active) | 28.9% | -20.3% (active) | 113% | 2.15% (active) | -81.7% (active) | -90.8% (active) | 112% | -90.3% (active) | -96.8% (active) | -32.7% (active) | 67.5% | – | -93.9% (active) | 110 | -53.5% (active) |
| CC1OC(O[C@@H]2[C@H](O)C(CO)OC(O[C@H]3COC(O[C@H]4CC[C@]5(C)[C@H]6CC[C@]78OC[C@@]9(CC[C@](C)(C=O)C[C@H]97)C(=O)C[C@@]8(C)[C@]6(C)CC[C@H]5C4(C)C)[C@@H](O)[C@@H]3O)[C@H]2OC2OC[C@@H](O)[C@@H](O)[C@@H]2O)[C@@H](O)[C@@H](O)[C@H]1O (some centres undefined) | 108% | 98.2% | 79.7% | 87.4% | 95.9% | 89.9% | 99.8% | 95.3% | 96.9% | 95.8% | 97.1% | 81.4% | 90.2% | 95.8% | 81.4% | – | – | 88.1% | – | – |
| CS(=O)c1nccc(-c2c(-c3ccc(F)c(OCCc4ccccc4)c3)nc3sccn23)n1 (centres undefined) | 4.08% (active) | 87.5% | 84.7% | 98.5% | 101% | 101% | 95.9% | 28.5% | 76% | 65.4% | 59.9% | 106% | 86.6% | 106% | 64.6% | 100% | 93.8% | 72.1% | 87.8 | – |
| CC1OC(O[C@@H]2[C@H](O)C(CO)OC(O[C@H]3COC(O[C@H]4CC[C@]5(C)[C@H]6CC[C@]78OC[C@@]9(CCC(C)(C)C[C@H]97)[C@H](O)C[C@@]8(C)[C@]6(C)CC[C@H]5C4(C)C)[C@@H](OC4OC(CO)[C@@H](O)[C@@H](O)[C@@H]4O)[C@@H]3O)[C@H]2OC2OC[C@@H](O)[C@@H](O)[C@@H]2O)[C@@H](O)[C@@H](O)[C@H]1O (some centres undefined) | -79.7% (active) | -70.6% (active) | -72.2% (active) | -92% (active) | -65.9% (active) | -92.3% (active) | -80.5% (active) | -76.2% (active) | -80.7% (active) | -52.8% (active) | -79% (active) | -87.1% (active) | -69.2% (active) | -86.8% (active) | -85.4% (active) | – | – | -82.7% (active) | – | – |
| CNC(=O)c1cc(Oc2ccc3nc(NC(=O)c4cccc(C(F)(F)F)c4)sc3c2)ccn1 | 101% | 97.2% | 104% | 106% | 98% | 92.6% | 99.4% | 104% | 96.6% | 98.1% | 106% | 90.7% | 93.3% | 104% | 102% | 101% | 85% | 99.3% | 89.8 | – |
| Cc1ccc(-c2cc(-c3cccc4ccccc34)n3c(n2)nc2ccccc23)cc1 | 69.4% | 32.2% | 73.1% | – | 66.4% | 40.9% | 49.4% | 75.1% | 61.5% | 48% | 73.4% | 46.8% | 53.5% | 48.9% | 60.3% | 40.9% | 43.5% | 56.6% | 77 | 51.1% |
| O=C1c2c(c3c4cc(O)ccc4oc3c3[nH]c4ccccc4c23)C(=O)N1O | 11.3% | 9.51% (active) | 26% | – | 17.4% | 10.2% | -15% (active) | 22.1% | -4.66% (active) | 15.2% | -64.6% (active) | -8.52% (active) | 16.4% | -3.58% (active) | 12.8% | -76.1% (active) | -53.6% (active) | -67.8% (active) | 19.4 | 14.4% |
| COc1ccc([C@H]2[C@H](O)C(=O)N2c2cc(OC)c(OC)c(OC)c2)cc1Cl | 18.3% | 65.9% | 26.9% | 24.3% | 44.7% | 5.44% (active) | -9.87% (active) | 40.8% | 10.3% | 9.77% (active) | 1.45% (active) | 58.6% | 29.2% | 1.42% (active) | 12.6% | -12.5% (active) | 31% | 14.4% | 63.6 | – |
| C=C1C(=O)O[C@@H]2C[C@@H](C)CCC(=O)[C@](C)(OC(C)=O)C[C@H](OC(=O)/C(C)=C\C)[C@@H]12 | 37.2% | 85.5% | 50.4% | 51.3% | 96.1% | 97.5% | 72.3% | 73.4% | 82.4% | 60.9% | 52.5% | 80.6% | 90.6% | 88.8% | 79.1% | – | – | 54.8% | – | – |
| COc1ccc(/C(C)=C(\c2ccc(Cl)cc2)c2ccc(OCCN)cc2)cc1 | 87.2% | 83% | 67.1% | 68.3% | 89.4% | 103% | 90% | 94.7% | 81.4% | 40.5% | 0.975% (active) | 88.9% | 87.8% | 61.9% | 78.9% | 96.7% | 98.5% | 0.915% (active) | 86.1 | – |
| CCCCCCNC(=O)Oc1ccc(/C(=C(/C)c2ccccc2)c2ccc(OCCN(C)C)cc2)cc1 | 83.2% | 37.6% | 52.2% | 46.5% | 69.1% | 90% | 46.9% | -55.9% (active) | -35.9% (active) | -32.3% (active) | -25.6% (active) | 73.5% | 64.4% | 54.7% | 70.6% | 78.2% | 52.8% | 13.8% | 55.1 | – |
